# Screening results: PubChem, National Center for Advancing Translational Sciences (NCATS)
# Tau FP inhib: inhibitors of human tau fibril formation; P10636; K18 P301L tau heparin fibrillization, Alexa594 FP, 6 h; 280,000 tested, 0.39% active; AID 1468; Potency, µM (series often up to 57.7 µM), for the others: at the highest dose activity, negative = inhibition, actives largely listed as inhibitors; note: nearly all actives have a fitted effect of over 55% in size
#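 FP of Alexa 594-tau after heparin (20 uM) induction. Substrate: human K18 P301L, 15 uM unlabeled, 0.24 uM labeled. Buffer 100 mM sodium acetate pH 7. 6 hr, 37 C.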
# RORg inh: blocks mouse ROR gamma transcriptional activity. Potency, µM (highest dose often 53.6 µM), without a hit: at the highest dose activity change, negative = inhibition, most hits filed as inhibitors. P51450. AID 2551. Drosophila S2 Gal4-RORgamma UAS-luciferase reporter, 20 h. 310,000 tested, 5.4% active; note: nearly all actives have a fitted effect of over 60% in size
# Target sequence (P51450 whole entry, looked up, the tested form may be a part): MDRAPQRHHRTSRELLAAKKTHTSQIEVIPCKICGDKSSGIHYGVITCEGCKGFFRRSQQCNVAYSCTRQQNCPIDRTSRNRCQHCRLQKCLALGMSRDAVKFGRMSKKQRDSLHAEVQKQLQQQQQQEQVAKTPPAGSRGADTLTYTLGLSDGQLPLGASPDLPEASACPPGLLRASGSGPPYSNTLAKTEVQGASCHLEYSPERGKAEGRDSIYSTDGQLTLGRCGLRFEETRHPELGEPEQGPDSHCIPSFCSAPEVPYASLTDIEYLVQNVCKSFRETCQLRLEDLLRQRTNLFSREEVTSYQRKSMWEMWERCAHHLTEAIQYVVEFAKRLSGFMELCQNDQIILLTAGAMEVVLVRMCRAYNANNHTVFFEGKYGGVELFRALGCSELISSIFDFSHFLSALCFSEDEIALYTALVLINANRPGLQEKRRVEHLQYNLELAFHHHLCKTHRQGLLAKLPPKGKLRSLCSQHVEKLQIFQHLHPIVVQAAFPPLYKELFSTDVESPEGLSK
#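 A Gal4/UAS one-hybrid system in insect cells: metallothionein-promoter Gal4–ROR gamma fusion plus Photinus luciferase reporter. Copper sulfate 700 uM final, 20 hr ambient incubation, luminescent detection after 10 min with reagent.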
# Gal4-VP16 FLuc: inhibits Gal4-VP16 luciferase reporter, ROR gamma counter-screen. 310,000 tested, 3.5% active. Potency, µM (doses to about 53.6 µM), for the others: at the highest dose activity, negative = inhibition, usual class: inhibitors. AID 2546. Drosophila S2 Gal4-VP16 UAS-luciferase, luminescence, 20 h;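 note: Gal4-VP16 expression switched on by copper sulfate through the metallothionein promoter; nearly all actives have a fitted effect of over 50% in size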
# Tau fibril ThT: inhibitors of human tau fibril formation, thioflavin T binding; P10636; recombinant tau K18 P301L, heparin-induced fibrillization, ThT fluorescence; Potency, µM (top dose mostly 57.4 µM), inactives show at the top dose activity, negative = inhibition, actives largely listed as inhibitors; 270,000 tested, 2.1% active; AID 1460; note: nearly all actives have a fitted effect of over 55% in size
#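 Recombinant human tau K18 fragment […] carrying P301L, 15 uM unlabeled plus 0.24 uM Alexa 594-labeled, was fibrillized with 20 uM heparin in 100 mM sodium acetate pH 7 for 6 hr at 37 C; 30 uM ThT fluorescence read after 1 hr.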
# Tau fluor counter: counter-screen for tau fibril formation inhibitors | tau K18 P301L Alexa594 fluorescence, heparin fibrillization | Potency, µM (top dose mostly 57.7 µM), without a hit: at the highest dose activity change, negative = decrease | 280,000 tested, 0.93% active; note: nearly all actives have a fitted effect of over 55% in size
#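 Human tau K18 P301L (15 uM unlabeled, 0.24 uM Alexa 594-labeled) in 100 mM sodium acetate pH 7 with 20 uM heparin, 6 hr at 37 C. ThT 30 uM added, 1 hr ambient; Alexa 594 FP and total fluorescence read at 555/632 nm.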
# * hit, by the source's call; ? = inconclusive; . = no result shown; [ ] = dose if it differs, or a comment. Most compounds without a hit are left out; they make up all but 7.3% or so of the library. Calls come from the whole dose curve; as a rule, active = well fitted curve in the direction sought with a large enough effect; inconclusive = small, poorly fitted or top-dose-only effect, or another doubt; inactive = no such curve, though single readings can be large; an effect the other way counts as inactive or inconclusive. % is set by controls: 0 for no effect and ±100 for the full control effect; potency is the fitted concentration of half-maximal effect.
SMILES,Tau FP inhib,RORg inh,Gal4-VP16 FLuc,Tau fibril ThT,Tau fluor counter
O=C(N/N=C/c1ccccn1)c1cccc([N+](=O)[O-])c1,-9.8%,4.47µM*,12.6µM*,-12.1%,-6.4%
CN1/C(=C\C=O)C(C)(C)c2ccccc21,11.3%,?,-9.0%,-16.9%,14.3%
CCCC(C)C(=O)Nc1nc(C)c(-c2csc(Nc3cc(OC)ccc3OC)n2)s1 (configuration not stated),?,?,?,?,8.91µM*[quencher]
COc1ccc(C(=O)CSc2cc(C)nc3nc(C)nn23)cc1OC,-8.4%,15.8µM*,?,?,1.9%
CCCCc1ccc(-c2ccc(Br)cc2)nc1,-11.2%,-11.8%,-15.3%,-8.2%,-11.0%
Cn1c(O)c(C2=c3ccccc3=NC2=O)[nH]c1=S,7.0%,?,-5.4%,?,-9.4%
COc1ccc(CNC(=O)C2CCN(S(=O)(=O)c3ccc4c(c3)CC(C)N4C(=O)C3CC3)CC2)cc1 (configuration not stated),.,25.8%,-0.5%,.,.
Oc1c(Cl)cc(Cl)c2c1NCCC2,?,3.16µM*,5.01µM*,14.1µM*,?
COc1ccc(CN2CC(=O)N(c3ccccc3C)C2=S)cc1OC,?,-0.7%,6.1%,-12.5%,-17.1%
Cc1ccc2nc(-c3cc(-c4ccccc4)no3)cn2c1,-0.2%,1.41µM*,3.98µM*,?,5.8%
CCOCCn1cnc2sc(C(=O)Nc3ccccc3C(=O)OC)c(C)c2c1=O,6.8%,.,.,-1.9%,-11.7%
CC(=O)c1ccc(NC(=O)CCOc2cc(C)ccc2C)cc1,.,5.1%,?,.,.
CCCCn1cc(S(=O)(=O)c2ccc(F)cc2)c(=O)c2ccccc21,-5.0%,.,.,1.9%,-2.7%
Cc1ccc(NC(=O)/C(C#N)=C/c2ccc(-c3ccc(Cl)c(C(=O)O)c3)o2)cc1C,-2.2%,.,.,4.47µM*,-2.2%
Cc1ccc(CNC(=O)CNS(=O)(=O)c2cccs2)cc1,4.4%,.,.,-2.1%,-6.6%
CCCn1c(NCc2ccccn2)nc2ccccc21,9.6%,14.1µM*,-60.8%,-5.1%,0.7%
COc1ccc(-c2nn(-c3ccccc3)cc2/C=N/NS(=O)(=O)c2ccccc2)cc1,-2.3%,?,-3.9%,-7.4%,?
O=[N+]([O-])c1ccc(Sc2nnnn2-c2ccccc2)c(Cl)c1,10.1%,?,3.6%,?,?
CCSc1nnc(NC(=O)c2cccc(S(=O)(=O)N(C)c3ccc(C)cc3)c2)s1,-7.7%,15.8µM*,?,-15.5%,-25.4%
CC(=O)Nc1ccc2nc(NC(=O)COc3ccccc3Cl)sc2c1,-15.9%,18.7%,22.6%,?,-19.8%
CCc1ccc(C2c3c(-c4cc(C)ccc4O)n[nH]c3C(=O)N2Cc2cccnc2)cc1 (configuration not stated),-14.9%,.,.,-0.3%,-21.7%
Cc1n[nH]c(=S)n1-c1cccc(Cl)c1,6.0%,11.2µM*,?,1.1%,13.0%
CCOc1ccc(C(=O)c2oc3ccccc3c2NC(=O)Cc2coc3cc(C)cc(C)c23)cc1,-13.2%,.,.,-9.8%,-20.0%
Cc1ccc(C(=O)Nc2ncn[nH]2)cc1,.,?,12.6µM*,.,.
O=C(Nc1ccc(S(=O)(=O)N2CCCCC2c2cccnc2)cc1)c1ccc(F)cc1 (configuration not stated),?,.,.,-5.6%,?
Cc1ccc2oc(-c3cc(NC(=O)c4ccco4)ccc3Cl)nc2c1,?,.,.,-11.3%,?
O=C(NC(=S)Nc1ccc2c(c1)OCCO2)c1cccc2ccccc12,?,10µM*,?,?,?
O=C(Nc1ccc2c(c1)OCO2)c1cc(-c2cccc(O)c2)on1,.,7.08µM*,14.1µM*,.,.
